Results reported in the supplement of paper PMC6555819.

Key:
Test in all cases: PBM binding z-score (relative to random genomic background probes); higher = stronger binding; sequences stand for … in GC…GCGATTGACAGCGTAGAATGAAGG
[1] = system: RARb homodimer (NR concentration 270 nM)
Summary of the method: (§1)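 Ligand-free nuclear receptor dimers were applied to custom Agilent 4×180K protein-binding microarrays whose double-stranded probes carried direct-repeat seeds, single-nucleotide variants, half-site ablations and random human genomic background sequences in 34-nt variable regions. Incubation lasted 1 h. Binding z-scores were computed against the random background probes from regression-normalized fluorescence.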

[2] = system: RARg:RXRa (NR concentration 270 nM, RXRa partner concentration 90 nM)
Summary of the method: as §1

[3] = system: RARg homodimer (NR concentration 270 nM)
Summary of the method: as §1

[4] = system: RXRa DBDmut IVT, anti-RXR (DBD mutation: RXRa K156A/R161A, NR concentration 90 nM)
Summary of the method: as §1

[5] = system: RXRa homodimer (NR concentration 180 nM)
Summary of the method: as §1

[6] = system: THRa homodimer (NR concentration 90 nM)
Summary of the method: as §1

[7] = system: VDR homodimer (NR concentration 270 nM)
Summary of the method: as §1

[8] = system: VDR:RXRa (NR concentration 270 nM, RXRa partner concentration 90 nM)
Summary of the method: as §1

| Sequence | PBM binding z-score [1] | PBM binding z-score [2] | PBM binding z-score [3] | PBM binding z-score [4] | PBM binding z-score [5] | PBM binding z-score [6] | PBM binding z-score [7] | PBM binding z-score [8] |
| --- | --- | --- | --- | --- | --- | --- | --- | --- |
| CAAACTAGGTCACGTAAGGTCAAAGTCGAATGAC | 5.56 | 7.3 | 7.46 | 2.68 | 6.84 | 5.19 | 4.03 |  |
| TAGCCTAGGTCAGATCGGGTCAGTATACGCTATA | 3.56 | 3.77 | 4.62 | -0.194 | 2.58 | 1.29 | 0.51 |  |
| TTACCGAGGTGAGCTGAGGTCGTTGATCCAACTC | 1.58 | 1.48 | 1.04 | 0.0413 | 1.7 | 1.88 | 1.73 |  |
| TCTGCTAGGTCAACGAAGGTCAGCTAATCTGCTA | 5.28 | 5.51 | 6.42 | 1.14 | 4.18 | 1.69 | 1.38 |  |
| ACTCGGAGGACAAAGATCAGAGCTACGCCAGTGA | -0.272 | 0.568 | 0.931 | 0.426 | 0.18 | -0.696 | -0.571 |  |
| GCATATAGGTTATACAAGGTGAAAGTCCGATTGT | 1.57 | 1.7 | 1.41 | 0.657 | 1.79 | 1.27 | 0.435 |  |
| GCTAGTTGGTCAGTAAAAGGTAACACACCGGTCG | 1.31 | 0.845 | 0.741 | 0.148 | 0.462 | 0.175 | 0.0919 |  |
| CAAACTAGGTCACGCAAGGTCAAAGTCGAATGAC | 5.54 | 6.98 | 7.6 | 3.02 | 6.98 | 4.21 | 4.65 |  |
| GGAACGAGGGCATTCGAGGTGATAGCATGGCGAT | 1.3 | 1.4 | 1.47 | 2.66 | 1.07 | 0.517 | 1.77 |  |
| GCATATAGGTCATACAAGGTGAAAGTCCGATTGT | 3.94 | 5.1 | 4.65 | 1.98 | 4.8 | 1.62 | 1.23 |  |
| CGTCCAAGGTCATAGGAGGTCAGAGAAGACAGAT | 5.31 | 6.78 | 7.13 | 4.15 | 6.71 | 3.44 | 4.23 | 6.67 |
| TATACATGGTCAAAGGCCAGAGTACGAATGTCGA | 1.31 | 1.59 | 1.67 | -0.652 | 1.39 | -0.46 | 0.302 | 0.445 |
| ATATGTAGGTTAGCTGGGGTCATTCATACTAGGC | 3.88 | 4.01 | 3.08 | 2.52 | 5.44 | 3.63 | 4.81 | 6.21 |
| TAGCCTAGGCCATTCAGGGGCCAGTATAGAAAGC | 0.802 | 0.999 | 0.71 | -0.81 | -0.0459 | -0.688 | -0.441 | -0.423 |
| CAAACTAGGTCACTGAGGTCAAAGTCCGTGCGTA | 5.53 | 6.59 | 7.09 | 3.56 | 6.35 | 5.12 | 7.63 |  |
| CAAACTAGGTCATGAGGTCAAAGTCCGCTTCCCG | 5.22 | 7.26 | 6.81 | 3.45 | 7.98 | 4.88 | 5.84 | 6.08 |
| AATACAGGGTCATCCTAGGCCAGAGTACGCACAG | 3.81 | 5.57 | 4.83 | 3.9 | 6.16 | 1.97 | 3.52 | 5.38 |
| GCGACTGGGGCAAAGCAGGTCACCATAAGGTTGG | 3.27 | 2.56 | 2.37 | -0.174 | 2.09 | 1.37 | 0.256 | 2.52 |
| CTCGAAAGGTCGTGCTCAGGTCAGTATACCAAAC | 4.16 | 7.03 | 4.92 | 2.37 | 5.35 | 2.7 | 2.45 |  |
| CAAACCAGGTCACCGGAAGGTCAAAGTCCGCATG | 5.65 | 8.7 | 7.24 | 3.06 | 7.56 | 4.28 | 3.95 |  |

| Sequence | PBM binding z-score [1] | PBM binding z-score [2] | PBM binding z-score [3] | PBM binding z-score [4] | PBM binding z-score [5] | PBM binding z-score [6] | PBM binding z-score [7] | PBM binding z-score [8] |
| --- | --- | --- | --- | --- | --- | --- | --- | --- |
| TTACCAAGGTGAGCTGAGGTCATTGATCCAACTC | 3.91 | 3.65 | 3.31 | 0.946 | 4.03 | 4.43 | 4.32 | 5.79 |
| CGTCCAAGGTCAAAGGTCAGTGGAGAGATGACGG | 5.56 | 8.71 | 8.02 | 4.1 | 10.1 | 2.93 | 4.05 |  |
| CGCGAAAGGTCGGTTGAGGTGAGTATACGGATAA | 2.23 | 2.88 | 2.61 | 0.708 | 2.44 | 1.65 | 0.652 |  |
| CTCGAAAGGTCGATTGAGGTGAGTATACGGATAA | 2.68 | 3.71 | 3.34 | 1.66 | 3.46 | 0.93 | 0.553 |  |
| GATACAGGGGCAGCTAGAGGCCAGAGTATGGAAA | 1.18 | 2.18 | 1.15 | -0.0216 | 0.387 | -0.373 | -0.000725 |  |
| CTCGAAAGGTCGTTTGAGGTGAGTATACGGATAA | 3.19 | 4.34 | 3.76 | 2.94 | 4.56 | 1.76 | 2.79 | 4.84 |
| CCTAGTTGGTCAACGTCACACACGCTATAGGTAC | 1.13 | 0.774 | 1.18 | 0.857 | 0.526 | 0.632 | 0.435 |  |
| TAGCCGAGGTCAGATCGGGCCAGTATACGCTATA | 3.62 | 5.06 | 5.59 | 2.66 | 4.74 | 1.32 | 2.08 |  |
| AATACAGGGTCATCGGAGGCCAGAGTACGCACAG | 4.26 | 5.91 | 5.05 | 3.51 | 6.76 | 1.96 | 3.88 |  |
| TAGCCTAGCTCAGATCGGGCCAGTATACGCTATA | -1.12 | -0.862 | -0.645 | -1.11 | -0.698 | -0.99 | -0.652 |  |
| GGAACGTGGGCATTCGAGTTGATAGCATGGCGAT | -0.657 | -0.318 | -0.321 | -0.166 | -0.389 | -1.07 | 0.0395 |  |
| ATATGCAGGTTAGCTGGGGTCATTCAGACTAGGC | 3.72 | 4.14 | 3.11 | 1.89 | 5.56 | 2.98 | 4.17 |  |
| GCATATAGGTAATACAAGATGAAAGTCCGATTGT | -0.399 | 0.381 | 0.572 | 0.287 | 0.469 | -0.636 | -0.117 |  |
| CGTCCAAGGTCAGCGAGGTCAGTGAATGCCGAGT | 5.62 | 6.74 | 7.69 | 3.3 | 6.29 | 4.19 | 6.64 |  |
| CCTAGCAGGCCAATCTGGATCACTCAAGGCTTGA | -0.439 | -0.153 | -0.148 | 0.159 | -0.35 | -0.7 | -0.867 | -0.611 |
| CCTTACGGGTCACTCGAGGTTATAGCATCGGAGT | 3.27 | 4.49 | 3.78 | 1.69 | 4.75 | 0.632 | 2.08 |  |
| CGAACTAGATCAGAACAGGACAGTGAAGGATGAT | 0.0748 | -0.355 | 0.431 | 0.063 | 0.00592 | -0.243 | -0.111 |  |
| ACTAGTTGGTCAACTGAGGTCACACACAATTCGG | 4.82 | 4.49 | 4.46 | 1.89 | 4.58 | 4.84 | 3.22 |  |
| CGTCAAAGTTCAATTAAGGTAACGTAAAGCACGC | 3.89 | 5.26 | 5.98 | 4.4 | 3.67 | 2.51 | 3.71 | 3.98 |
